Pf growth 96h: P. falciparum growth inhibition at 96 hours; 320,000 tested, 6.9% active; Potency, µM (series often up to 28.7 µM), actives largely listed as inhibitors; P. falciparum luciferase reporter growth, 96 h; AID 504834; active = well fitted inhibition curve with a large enough effect; inconclusive = small, poorly fitted or top-dose-only effect, or another doubt; inactive = no such curve, though single readings can be large or run the other way
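Infected RBCs, 2% Hct / 0.05% parasitemia final; luciferase-reporter P. falciparum; cpd 96 h, 37 C, 5% CO2; luciferase detection reagent; luminescence.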
NS1 inh: blocks influenza NS1 protein function | 270,000 tested, 0.4% active | AID 2326 | Potency, µM (top dose mostly 46.1 µM); note: actives are rising curves; nearly all actives have a fitted effect of over 50% in size
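S. cerevisiae expressing influenza A NS1, grown in glucose, washed, then diluted 1:100 into pH 6.0 -URA galactose medium with 23 nl compound. Growth recovery read as OD600; NS1-free strain serves as control.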
Shiga inhibitor: inhibitors of Shiga toxin in Vero cells; Vero cells, Shiga toxin protein synthesis inhibition reporter; inhibition, % at 38.7 µM; 290,000 tested, 9.2% active; in the data active = inhibition mostly above about 28%, no sharp cut-off; inactive = mostly below about 43%
Pf growth 48h: P. falciparum growth inhibition at 48 hours (one generation); AID 504832; P. falciparum luciferase growth in erythrocytes, 48 h; Potency, µM (titrated, usually from 28.7 µM), actives largely listed as inhibitors; 310,000 tested, 5.9% active; active = well fitted inhibition curve with a large enough effect; inconclusive = small, poorly fitted or top-dose-only effect, or another doubt; inactive = no such curve, though single readings can be large or run the other way
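Growth was read as firefly luciferase luminescence after a 48 h, 37 C, 5% CO2 exposure of compounds to reporter-bearing P. falciparum cultures (0.1% parasitemia, 2% hematocrit final) in Albumax-supplemented RPMI 1640.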
Cycloheximide cs: counter-screen for Shiga toxin inhibitors: cycloheximide protein synthesis inhibition; cell reporter, cycloheximide protein synthesis inhibition counterscreen; 300,000 tested, 12% active; max response, %; in the data active = max response mostly above about 13%, no sharp cut-off; inactive = mostly below about 14%; note: read at 38.3 µM for the half of the compounds with a filed dose
SARS PLpro yeast: SARS-CoV PLP inhibition in yeast; S. cerevisiae expressing SARS-CoV PLpro, growth rescue; Potency, µM (doses to about 32.9 µM), hits mostly activators; 330,000 tested, 0.19% active; note: nearly all actives have a fitted effect of over 55% in size
Hits are given with their value. Hits are enriched below; roughly 21% of the tested compounds scored in any of these assays. Unless noted, calls come from the whole dose curve.

Results for Cc1ccc(-c2nnn(CC(=O)N(CC(=O)NC3CCCCC3)c3ccc(F)c(Cl)c3)n2)o1 ?
Pf growth 96h: inactive; NS1 inh: inactive; Shiga inhibitor: inactive; Pf growth 48h: inactive; Cycloheximide cs: inactive; SARS PLpro yeast: inactive

What do the screens show for `COc1ccc(CN(C)c2ccc(S(=O)(=O)N3CCN(C)CC3)cc2[N+](=O)[O-])cc1OC`?
Pf growth 96h: 15µM; Pf growth 48h: 12µM; SARS PLpro yeast: inactive

What do the screens show for `Cn1c(SCc2ccc(Cl)cc2Cl)nc(C(F)(F)F)cc1=O`?
Pf growth 96h: inactive; NS1 inh: inactive; Shiga inhibitor: inactive; Pf growth 48h: inactive; Cycloheximide cs: inactive; SARS PLpro yeast: inactive

Results for COc1ccc(/C=N\NC(=O)c2ccccc2Cl)cc1COc1c(F)c(F)c(F)c(F)c1F ?
Pf growth 96h: inactive; NS1 inh: inactive; Shiga inhibitor: inactive; Pf growth 48h: inactive; Cycloheximide cs: inactive; SARS PLpro yeast: inconclusive

Results for O=c1ccc(NS(=O)(=O)c2ccccc2)cn1Cc1ccc(Cl)c(Cl)c1 ?
Pf growth 96h: inconclusive; NS1 inh: inactive; Shiga inhibitor: inactive; Pf growth 48h: inactive; Cycloheximide cs: inactive; SARS PLpro yeast: inactive

What do the screens show for `CCN(CC)S(=O)(=O)c1ccc(OC(C)C)c(NC(=O)c2c3c(nc4ccccc24)CCN(Cc2ccccc2)C3)c1`?
Pf growth 96h: 2.9µM; NS1 inh: inactive; Shiga inhibitor: inactive; Pf growth 48h: 2.6µM; Cycloheximide cs: inactive; SARS PLpro yeast: inactive

How did O=C(CSc1nnc(CNC(=O)c2cccs2)o1)Nc1ccc2c(c1)OCO2 do in these assays?
Pf growth 96h: inconclusive; NS1 inh: inactive; Shiga inhibitor: inactive; Pf growth 48h: inactive; Cycloheximide cs: inactive; SARS PLpro yeast: inactive

How did Cc1ccc(N(C(=O)c2snc(C(N)=O)c2N)C(C(=O)NC2CCCC2)c2ccco2)cc1 (configuration not stated) do in these assays?
Pf growth 96h: inactive; NS1 inh: inactive; Shiga inhibitor: inactive; Pf growth 48h: 13µM; Cycloheximide cs: inactive; SARS PLpro yeast: inactive

Results for COC(=O)[C@@]12CCCCN1[C@H](c1ccc(-c3ccc(Cl)c(Cl)c3)cc1)[C@H]1C(=O)N(C)C(=O)[C@H]12 ?
SARS PLpro yeast: inactive

How did O=C(Cc1ccc(F)cc1)N/N=C/c1ccccn1 do in these assays?
Pf growth 96h: inconclusive; NS1 inh: inactive; Shiga inhibitor: inactive; Pf growth 48h: inactive; Cycloheximide cs: inactive; SARS PLpro yeast: inactive

What do the screens show for `CCN(C(=O)c1coc(=O)c(Br)c1)c1ccc2c(c1)OCO2`?
Pf growth 96h: inconclusive; NS1 inh: inactive; Shiga inhibitor: 85.9; Pf growth 48h: inconclusive; Cycloheximide cs: 27.2; SARS PLpro yeast: inactive

Results for COCCCn1c(C(=O)NCCN2CCOCC2)cc2c(=O)n3ccccc3nc21 ?
Pf growth 96h: inactive; NS1 inh: inactive; Shiga inhibitor: inactive; Pf growth 48h: inactive; Cycloheximide cs: inactive; SARS PLpro yeast: inactive

What do the screens show for `CC(=O)Nc1ccc2c(c1)nc(CCN1CCN(c3ccccn3)CC1)n2C`?
Pf growth 96h: inactive; NS1 inh: inactive; Shiga inhibitor: inactive; Pf growth 48h: inactive; Cycloheximide cs: inactive; SARS PLpro yeast: inactive

Results for COc1ccc2cc(C(=O)C3CCCN(C(=O)c4csnn4)C3)ccc2c1 (configuration not stated) ?
Pf growth 96h: inconclusive; NS1 inh: inactive; Shiga inhibitor: inactive; Pf growth 48h: inconclusive; Cycloheximide cs: inactive; SARS PLpro yeast: inactive

How did CCN(CC(=O)NCCN1CCOCC1)S(=O)(=O)c1ccc(F)cc1 do in these assays?
Pf growth 96h: inactive; NS1 inh: inactive; Shiga inhibitor: inactive; Pf growth 48h: inactive; Cycloheximide cs: inactive; SARS PLpro yeast: inactive

How did CC1(C(=O)Nc2c(F)c(F)c(F)c(F)c2F)CC1(Br)Br (configuration not stated) do in these assays?
Pf growth 96h: inconclusive; NS1 inh: inactive; Shiga inhibitor: inactive; Pf growth 48h: inconclusive; Cycloheximide cs: inactive; SARS PLpro yeast: inactive

Results for CCN(CC)CCCN1C=C2C(=O)C(C)(OC(=O)C3CCCC3)C(=O)C=C2C=C1c1ccsc1 (configuration not stated) ?
Pf growth 96h: inconclusive; NS1 inh: inactive; Shiga inhibitor: inactive; Pf growth 48h: 10.4µM; Cycloheximide cs: inactive; SARS PLpro yeast: inactive

Results for Cc1ccc2c(CN(C)Cc3ccccc3)cc(=O)oc2c1C ?
Pf growth 96h: inactive; NS1 inh: inactive; Shiga inhibitor: 46.1; Pf growth 48h: inactive; Cycloheximide cs: 43.6; SARS PLpro yeast: inactive

Results for Cc1cccc(Cc2nnc(CCC(=O)N(C)CCc3ccccc3)o2)c1 ?
Pf growth 96h: 11.7µM; NS1 inh: inactive; Shiga inhibitor: 61.5; Pf growth 48h: inactive; Cycloheximide cs: 47.8; SARS PLpro yeast: inactive

How did Cc1cccc(C(=O)Nc2ccccc2C(=O)OCC(=O)Nc2ccc(C#N)cc2)c1 do in these assays?
Pf growth 96h: inactive; NS1 inh: inactive; Shiga inhibitor: 55; Pf growth 48h: inactive; Cycloheximide cs: 46; SARS PLpro yeast: inactive

How did Cc1c(/C(O)=C2/C(=O)C(=O)N(Cc3cccnc3)C2c2ccccn2)cnn1-c1ccccc1 (configuration not stated) do in these assays?
Pf growth 96h: inconclusive; NS1 inh: inactive; Shiga inhibitor: inactive; Pf growth 48h: inactive; Cycloheximide cs: 34; SARS PLpro yeast: inactive

What do the screens show for `C[C@H](C(=O)OCO/N=[N+](\[O-])N1CCCC1)c1cccc2ccccc12`?
Shiga inhibitor: inactive; Cycloheximide cs: inactive

What do the screens show for `COc1ccc(NC(=O)c2cccnc2)cc1`?
Pf growth 96h: inconclusive; NS1 inh: inactive; Shiga inhibitor: inactive; Pf growth 48h: inactive; Cycloheximide cs: inactive; SARS PLpro yeast: inactive

What do the screens show for `CC1=NN(C(=O)c2cccnc2)C(O)(C(F)(F)F)C1` (configuration not stated)?
Pf growth 96h: inactive; Shiga inhibitor: inactive; Pf growth 48h: inactive; Cycloheximide cs: inactive; SARS PLpro yeast: inactive

How did COc1cc2c(cc1NC(=O)c1ccc3c(c1)OCO3)oc1ccccc12 do in these assays?
Pf growth 96h: inactive; NS1 inh: inactive; Shiga inhibitor: 92; Pf growth 48h: inactive; Cycloheximide cs: 41; SARS PLpro yeast: inactive

How did COc1ccc(C2=NOC(Cn3nc(-c4ccccc4)cc3C(=O)O)C2)cc1 (configuration not stated) do in these assays?
Pf growth 96h: inactive; Pf growth 48h: inactive; SARS PLpro yeast: inactive

What do the screens show for `Cc1cc(C)cc(C(=O)NCC(=O)OCC(=O)Nc2cccnc2Cl)c1`?
Pf growth 96h: inactive; NS1 inh: inactive; Shiga inhibitor: inactive; Pf growth 48h: inactive; Cycloheximide cs: inactive; SARS PLpro yeast: inactive

Screens from PubChem.
